Results filed as inconclusive are left out. Active and inactive are the calls of the source. Unless noted, calls follow the shape of the dose curve; as a rule, active = well fitted curve in the direction sought with a large enough effect in the repeat runs; inconclusive = weak or mixed curves; inactive = no such curve, though single readings can be large; an effect the other way counts as inactive or inconclusive. Where a SMILES comes first, the peptide text is derived from it. [ ]: non-standard residue; d: D form. pGlu = O=C1CC[C@@H](C(=O)O)N1
Key:
[1] = A CellTox Green Cytotoxicity Assay to monitor cytotoxicity in HEK293 cells - 32 hour (AID 1224881); also: nearly all actives have a fitted effect of over 40% in size
Method in brief: (§1)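 Dead-cell fluorescence measured kinetically: asymmetric cyanine dye, HEK293, 600 cells/well, 5 h settle, 23 nL cpd/DMSO, 37 C, reads 0–40 h every 8 h.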

[2] = A CellTox Green Cytotoxicity Assay to monitor cytotoxicity in HepG2 cells - 0 hour (AID 1224882); also: nearly all actives have a fitted effect of over 35% in size
Method in brief: (§2)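 First, HepG2 cells (600/well) mixed with reagent were plated; second, after 5 h at 37 C they received compounds via pintool; third, fluorescence was measured at 0 h through 40 h at 8 h intervals.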

[3] = A CellTox Green Cytotoxicity Assay to monitor cytotoxicity in HEK293 cells - 8 hour (AID 1224884); also: nearly all actives have a fitted effect of over 35% in size
Method in brief: as §1

[4] = qHTS RealTime-Glo MT Cell Viability Assay in HepG2 cells - 16 hour (AID 1224885); also: nearly all actives have a fitted effect of over 50% in size
Method in brief: (§3)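 Luminescence read-out: viable HepG2 cells reduce a prosubstrate to a NanoLuc substrate, giving a signal proportional to live cell number. Reads taken at 0, 8, 16, 24, 32 and 40 h of compound exposure at 37 C.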

[5] = qHTS RealTime-Glo MT Cell Viability Assay in HEK293 cells - 8 hour (AID 1224887); also: top concentration of the series differs between compounds; nearly all actives have a fitted effect of over 50% in size
Method in brief: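 600 HEK293 cells per well, dispensed already mixed with RealTime-Glo MT reagents. Compound dosing came 5 h later. The same wells were read for luminescence at 0, 8, 16, 24, 32 and 40 h of exposure at 37 C.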

[6] = A CellTox Green Cytotoxicity Assay to monitor cytotoxicity in HEK293 cells - 16 hour (AID 1224888); also: nearly all actives have a fitted effect of over 35% in size
Method in brief: as §1

[7] = qHTS RealTime-Glo MT Cell Viability Assay in HepG2 cells - 0 hour (AID 1224889); also: nearly all actives have a fitted effect of over 50% in size
Method in brief: as §3

[8] = A CellTox Green Cytotoxicity Assay to monitor cytotoxicity in HepG2 cells - 8 hour (AID 1224890); also: nearly all actives have a fitted effect of over 45% in size
Method in brief: as §2

[9] = qHTS assay to identify small molecule antagonists of the estrogen receptor alpha (ER-alpha) signaling pathway using the BG1 cell line in the presence of 0.1 nM 17-beta-estradiol - cell viability counter screen (AID 1259241); also: nearly all actives have a fitted effect of over 40% in size
Method in brief: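 VM7Luc4E2 cells (endogenous ER-alpha, 4×ERE-luciferase), hormone-starved 5 days in charcoal-stripped FBS, were treated with compounds plus 0.1 nM 17beta-estradiol for 22 hr at 37C; viability read in same wells as CellTiter-Fluor live-cell protease fluorescence.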

[10] = qHTS assay to identify small molecule antagonists of the androgen receptor (AR) signaling pathway using the MDA cell line in the presence of 0.5 nM R1881 - cell viability counter screen (AID 1259242); also: nearly all actives have a fitted effect of over 45% in size
Method in brief: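 qHTS format. MDA-kb2 (MMTV-luc, AR/GR responsive) + cpd + 0.5 nM R1881 final, 16 hr 37C/0% CO2 → CellTiter-Fluor 30 min → fluorescence intensity.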

[11] = qHTS assay to identify small molecule phospholipidosis (PLD) inducers (AID 1259344; active = well fitted curve in the direction sought with a large enough effect; an effect the other way counts as inactive or inconclusive)
Method in brief: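 Image-based: LipidTOX Red pit count/intensity per well and per cell; HepG2, 24 h compound at 37 C, PFA fixation, Hoechst counterstain.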

[12] = qHTS assay to identify small molecule HDAC inhibitors (AID 1259364);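 also: wild-type HCT-116 cells with endogenous class I/II HDAC activity; top concentration of the series differs between compounds; nearly all actives have a fitted effect of over 45% in size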
Method in brief: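 Quantitative high-throughput format: overnight-seeded HCT-116 cells got compounds for 2 hr at 37C; HDAC-Glo I/II reagent added, 30 min RT, luminescence measured.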

[13] = qHTS assay to identify small molecule HDAC inhibitors - cell viability counter screen (AID 1259365); also: series mostly up to about 92 µM; nearly all actives have a fitted effect of over 50% in size
Method in brief: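 Wild-type HCT-116 cells were seeded at 1,500 per well, incubated overnight at 37 C, then exposed to compounds in DMSO for 2hr. Viability was read by CellTiter-Glo luminescence after 30min at room temperature.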

[14] = qHTS assay to identify small molecule agonists of the sonic hedgehog signaling (Shh) pathway - cell viability counter screen (AID 1259366); also: nearly all actives have a fitted effect of over 50% in size
Method in brief: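 NIH/3T3-derived 3T3 Gli1-Luc cells (stable Gli1-responsive firefly luciferase reporter) were seeded, rested 4 hr at 37 C/5% CO2, then exposed to compounds in DMSO for 24 hr; viability was read by CellTiter-Fluor fluorescence in the same wells.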

[15] = qHTS assay to identify small molecule antagonists of the sonic hedgehog signaling (Shh) pathway - cell viability counter screen (AID 1259367); also: nearly all actives have a fitted effect of over 55% in size
Method in brief: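 Tox21 library chemicals were tested on a Gli1-Luc NIH/3T3 clone (2,000 cells/well) stimulated by conditioned medium; viability was quantified as fluorescence from CellTiter-Fluor reagent added at 23 hr.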

[16] = qHTS assay to identify small molecule agonists of the sonic hedgehog signaling (Shh) pathway (AID 1259368; calls by dose curve; also: series mostly up to about 92 µM; nearly all actives have a fitted effect of over 15% in size)
Method in brief: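 Quantitative high-throughput format using a Gli1-driven firefly luciferase reporter line derived from NIH/3T3 cells. After a 24 hr compound treatment at 37 C and 5% CO2, luminescence reported Gli1 response element activity.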

[17] = A CellTox Green Cytotoxicity Assay to monitor cytotoxicity in HepG2 cells - 32 hour (AID 1224883); also: nearly all actives have a fitted effect of over 50% in size
Method in brief: as §2

[18] = qHTS RealTime-Glo MT Cell Viability Assay in HEK293 cells - 24 hour (AID 1224886)
Method in brief: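 Nonlytic real-time viability readout: viable cells convert prosubstrate to NanoLuc substrate, giving luminescence proportional to live cell number. HEK293, 600 cells/well, compound added after 5 h, continuous culture at 37 C.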

[19] = biological target: Estrogen receptor (Homo sapiens) (UniProt P03372); test: qHTS assay to identify small molecule antagonists of the estrogen receptor alpha (ER-alpha) signaling pathway using the BG1 cell line in the presence of 0.1 nM 17-beta-estradiol (AID 1259244); also: nearly all actives have a fitted effect of over 50% in size
Estrogen receptor (Homo sapiens), sequence (P03372 whole entry, looked up): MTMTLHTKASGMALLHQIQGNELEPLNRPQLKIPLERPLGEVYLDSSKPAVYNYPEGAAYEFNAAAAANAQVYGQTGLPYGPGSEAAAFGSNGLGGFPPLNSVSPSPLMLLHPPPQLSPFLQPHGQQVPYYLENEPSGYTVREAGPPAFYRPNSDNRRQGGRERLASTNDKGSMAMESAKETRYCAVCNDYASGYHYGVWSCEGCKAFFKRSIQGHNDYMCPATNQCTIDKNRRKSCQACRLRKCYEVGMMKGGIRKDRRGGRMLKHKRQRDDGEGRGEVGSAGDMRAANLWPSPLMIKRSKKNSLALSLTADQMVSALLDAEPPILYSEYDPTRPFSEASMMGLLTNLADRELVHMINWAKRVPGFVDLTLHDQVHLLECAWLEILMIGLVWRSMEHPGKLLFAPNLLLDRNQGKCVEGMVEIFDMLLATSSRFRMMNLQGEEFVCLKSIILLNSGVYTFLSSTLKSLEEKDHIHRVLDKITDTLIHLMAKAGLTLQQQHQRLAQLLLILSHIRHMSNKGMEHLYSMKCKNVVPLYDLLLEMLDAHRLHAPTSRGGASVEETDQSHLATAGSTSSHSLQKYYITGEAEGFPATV
Method in brief: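 Reporter is a stably transfected luciferase under four estrogen responsive elements in VM7Luc4E2 cells expressing native full-length ER-alpha; inhibition of 0.1 nM (final) 17beta-estradiol-driven signal over 22 h is read by luminescence.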

[20] = biological target: Androgen receptor (Homo sapiens) (UniProt P10275); test: qHTS assay to identify small molecule antagonists of the androgen receptor (AR) signaling pathway using the MDA cell line in the presence of 0.5 nM R1881 (AID 1259243); also: nearly all actives have a fitted effect of over 50% in size
Androgen receptor (Homo sapiens), sequence (P10275 whole entry, looked up): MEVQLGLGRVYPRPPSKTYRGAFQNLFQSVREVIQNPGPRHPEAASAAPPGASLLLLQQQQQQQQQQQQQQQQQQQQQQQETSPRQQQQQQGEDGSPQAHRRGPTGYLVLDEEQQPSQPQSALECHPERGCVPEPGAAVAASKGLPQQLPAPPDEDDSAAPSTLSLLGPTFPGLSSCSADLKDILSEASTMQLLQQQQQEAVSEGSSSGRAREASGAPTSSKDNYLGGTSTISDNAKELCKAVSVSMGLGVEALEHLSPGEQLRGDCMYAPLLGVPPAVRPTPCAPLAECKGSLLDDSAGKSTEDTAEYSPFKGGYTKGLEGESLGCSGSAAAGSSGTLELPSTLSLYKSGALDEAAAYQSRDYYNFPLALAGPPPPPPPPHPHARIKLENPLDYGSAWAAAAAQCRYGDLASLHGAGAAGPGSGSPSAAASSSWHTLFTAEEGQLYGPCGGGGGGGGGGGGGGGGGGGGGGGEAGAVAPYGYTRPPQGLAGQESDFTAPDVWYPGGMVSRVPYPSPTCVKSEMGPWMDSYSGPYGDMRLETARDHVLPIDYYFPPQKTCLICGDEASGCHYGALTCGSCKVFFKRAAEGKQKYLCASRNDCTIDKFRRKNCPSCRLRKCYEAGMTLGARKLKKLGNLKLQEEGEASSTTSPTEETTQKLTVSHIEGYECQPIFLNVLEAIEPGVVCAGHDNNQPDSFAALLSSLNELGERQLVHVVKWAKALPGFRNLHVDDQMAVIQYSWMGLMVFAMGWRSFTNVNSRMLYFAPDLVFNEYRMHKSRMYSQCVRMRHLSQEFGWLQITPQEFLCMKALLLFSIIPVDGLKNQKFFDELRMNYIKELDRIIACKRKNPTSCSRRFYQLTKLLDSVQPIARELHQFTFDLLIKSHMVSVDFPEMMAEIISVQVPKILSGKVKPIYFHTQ
Method in brief: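 Antagonist mode quantitative HTS in MDA-kb2 MMTV-luciferase cells, agonist R1881 at 0.5 nM final, 16 hr exposure at 37C and 0% CO2, luminescent detection.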
% is scaled to controls: 0 for no effect and ±100 for the full control effect.

O=C(O)CNC(=O)c1ccccc1
inactive: outcome [1] | Potency [2] | outcome [3] | outcome [4] | Potency [5] | outcome [6] | Potency [7] | outcome [8] | outcome [9] | outcome [10] | outcome [11] | Potency [12] | outcome [13] | Potency [14] | Potency [15] | outcome [16]

CCCCN(CCC(=O)OCC)C(C)=O
inactive: Potency [2] | Potency [17] | outcome [3] | outcome [4] | Potency [18] | Potency [5] | outcome [6] | Potency [7] | outcome [8] | outcome [9] | outcome [10] | outcome [19] | Potency [12] | outcome [13] | Potency [14] | Potency [15]

C=C(C)C(=O)OCCOCCOCCOCCOC(=O)C(=C)C
inactive: outcome [1] | Potency [2] | outcome [3] | outcome [4] | Potency [18] | Potency [5] | outcome [6] | Potency [7] | outcome [8] | outcome [9] | outcome [10] | Potency [12] | outcome [13] | Potency [15]

NC(=O)N1c2ccccc2CC(=O)c2ccccc21
inactive: outcome [1] | Potency [2] | outcome [3] | outcome [4] | Potency [5] | outcome [6] | Potency [7] | outcome [8] | outcome [9] | outcome [10] | Potency [12] | outcome [13] | Potency [14] | Potency [15]

CCCCN1C=CN(C)C1
inactive: cytotoxicity increase [1] -9.11% [at 15.8 µM] | cytotoxicity [2] -12.1% [at 15.8 µM] | cytotoxicity increase [3] -6.47% [at 15.8 µM] | activity change, negative = cytotoxic [4] 3.26% [at 15.8 µM] | activity change, negative = cytotoxicity [5] 5.36% [at 15.8 µM] | activity change [6] -9.59% [at 15.8 µM] | activity change, negative = cytotoxicity [7] 0.175% [at 15.8 µM] | cytotoxicity increase [8] -8.5% [at 15.8 µM] | activity change, negative = cytotoxicity [9] 0.391% [at 19 µM] | viability change, negative = cytotoxic [10] 0.923% [at 19 µM] | activity change, negative = inhibition [19] 8.85% [at 19 µM] | activity change, negative = inhibition [12] -8.42% [at 19 µM] | activity change, negative = cytotoxicity [13] 5.24% [at 19 µM] | viability change, negative = cytotoxic [14] 3.43% [at 19 µM] | viability change, negative = cytotoxic [15] 0.731% [at 19 µM] | activity change [16] 1.75% [at 18.9 µM]

O=C(O)CCSCCC(=O)O
inactive: outcome [1] | Potency [2] | outcome [3] | outcome [4] | Potency [18] | Potency [5] | Potency [7] | outcome [8] | outcome [9] | outcome [10] | Potency [20] | outcome [19] | Potency [12] | outcome [13] | Potency [14] | Potency [15]

CC1=CCC(O)(C(C)C)CC1 (stereo not given)
inactive: Potency [2] | Potency [17] | outcome [3] | outcome [4] | Potency [18] | Potency [5] | outcome [6] | Potency [7] | outcome [8] | outcome [9] | outcome [10] | outcome [19] | Potency [12] | outcome [13] | Potency [14] | Potency [15] | outcome [16]

CCNC(=O)[C@@H]1CCCN1C(=O)[C@H](CCCN=C(N)N)NC(=O)[C@H](CC(C)C)NC(=O)CNC(=O)[C@H](Cc1ccc(O)cc1)NC(=O)[C@H](CO)NC(=O)[C@H](Cc1c[nH]c2ccccc12)NC(=O)[C@H](Cc1cnc[nH]1)NC(=O)[C@@H]1CCC(=O)N1 ([pGlu]HWSYGLRP-NHEt)
inactive: outcome [1] | Potency [2] | outcome [3] | outcome [4] | Potency [18] | Potency [5] | Potency [7] | outcome [8] | outcome [9] | outcome [10] | outcome [19] | Potency [12] | outcome [13] | Potency [14] | Potency [15] | outcome [16]

CCCCCC(=O)OCCc1ccccc1
inactive: Potency [2] | Potency [17] | outcome [3] | outcome [4] | Potency [18] | Potency [5] | outcome [6] | Potency [7] | outcome [8] | outcome [9] | outcome [10] | outcome [19] | Potency [12] | outcome [13] | Potency [14] | Potency [15] | outcome [16]

CO[C@@]1(NC(=O)C(C(=O)O)c2ccc(O)cc2)C(=O)N2C(C(=O)O)=C(CSc3nnnn3C)CO[C@@H]21 (stereo not given in full)
inactive: Potency [17] | outcome [3] | outcome [4] | Potency [5] | outcome [6] | Potency [7] | outcome [8] | outcome [9] | outcome [10] | outcome [19] | outcome [11] | Potency [12] | outcome [13] | Potency [15] | outcome [16]

C[N+]1(C)CCCC(OC(=O)C(O)(c2ccccc2)c2ccccc2)C1 (stereo not given)
inactive: Potency [2] | Potency [17] | outcome [3] | outcome [4] | Potency [18] | Potency [5] | outcome [6] | Potency [7] | outcome [8] | outcome [9] | outcome [10] | outcome [19] | Potency [12] | outcome [13] | Potency [14] | Potency [15] | outcome [16]

CCOC(=O)C1=NOC(c2ccccc2)(c2ccccc2)C1
inactive: Potency [2] | Potency [17] | outcome [3] | outcome [4] | Potency [5] | outcome [6] | Potency [7] | outcome [8] | outcome [9] | outcome [10] | outcome [19] | Potency [12] | outcome [13] | Potency [14] | Potency [15] | outcome [16]

Source: PubChem BioAssay (Tox21)
